Measurements: the supplement of paper PMC7411054
Structures can show the parent of a compound that is named as a salt.

Key:
Assay in all cases: phenotypically active (imaging signature differs from DMSO and reproducible) at any of 0.3-9 uM (binary (1 = active, 0 = inactive)); higher = active
Settings in all cases: treatment time: 24 h
A549-ACTB-RAB5A = system: A549-ACTB-RAB5A
In short: (§1)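 Live-cell features were measured per well and normalised to solvent control wells after fifteen gene-edited A549, HepG2 and WPMY1 reporter lines had been treated for 24 h at 0.3, 1, 3 or 9 µM in four wells each. A condition was deviating when ≥3 of 4 wells sat beyond the 95th percentile of control Euclidean distances. It was reproducible when the median replicate Pearson correlation exceeded the 95th percentile of non-replicates. Phenotypic activity demanded both.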

A549-CANX-COX4 = system: A549-CANX-COX4
In short: as §1

A549-GM130-SQSTM1 = system: A549-GM130-SQSTM1
In short: as §1

A549-TP53BP1-CLTA = system: A549-TP53BP1-CLTA
In short: as §1

A549-TUBA1B-RELA = system: A549-TUBA1B-RELA
In short: as §1

HepG2-ACTB-RAB5A = system: HepG2-ACTB-RAB5A
In short: as §1

HepG2-CANX-COX4 = system: HepG2-CANX-COX4
In short: as §1

HepG2-GM130-SQSTM1 = system: HepG2-GM130-SQSTM1
In short: as §1

HepG2-TP53BP1-CLTA = system: HepG2-TP53BP1-CLTA
In short: as §1

HepG2-TUBA1B-RELA = system: HepG2-TUBA1B-RELA
In short: as §1

WPMY1-ACTB-RAB5A = system: WPMY1-ACTB-RAB5A
In short: as §1

WPMY1-CANX-COX4 = system: WPMY1-CANX-COX4
In short: as §1

WPMY1-GM130-SQSTM1 = system: WPMY1-GM130-SQSTM1
In short: as §1

WPMY1-TP53BP1-CLTA = system: WPMY1-TP53BP1-CLTA
In short: as §1

WPMY1-TUBA1B-RELA = system: WPMY1-TUBA1B-RELA
In short: as §1

Measured: phenotypically active

Cc1ccccc1C(OCCN(C)C)c1ccccc1 (stereo not given) [orphenadrine]
inactive: A549-ACTB-RAB5A 0 | A549-CANX-COX4 0 | A549-GM130-SQSTM1 0 | A549-TP53BP1-CLTA 0 | A549-TUBA1B-RELA 0 | HepG2-ACTB-RAB5A 0 | HepG2-CANX-COX4 0 | HepG2-GM130-SQSTM1 0 | HepG2-TP53BP1-CLTA 0 | HepG2-TUBA1B-RELA 0 | WPMY1-ACTB-RAB5A 0 | WPMY1-CANX-COX4 0 | WPMY1-GM130-SQSTM1 0 | WPMY1-TP53BP1-CLTA 0 | WPMY1-TUBA1B-RELA 0

Cc1ccc(OCCSc2ncccn2)c(Br)c1 [ZLN 024 hydrochloride]
inactive: A549-ACTB-RAB5A 0 | A549-CANX-COX4 0 | A549-GM130-SQSTM1 0 | A549-TP53BP1-CLTA 0 | A549-TUBA1B-RELA 0 | HepG2-ACTB-RAB5A 0 | HepG2-CANX-COX4 0 | HepG2-GM130-SQSTM1 0 | HepG2-TP53BP1-CLTA 0 | HepG2-TUBA1B-RELA 0 | WPMY1-ACTB-RAB5A 0 | WPMY1-CANX-COX4 0 | WPMY1-GM130-SQSTM1 0 | WPMY1-TP53BP1-CLTA 0 | WPMY1-TUBA1B-RELA 0

COc1ccc2c(c1)N(C(C)=O)[C@H]1[C@@H]3CO[C@H](C)[C@@H]4CN5CC[C@]21[C@@H]5C[C@H]34 [Strychnospermine]
inactive: A549-ACTB-RAB5A 0 | A549-CANX-COX4 0 | A549-GM130-SQSTM1 0 | A549-TP53BP1-CLTA 0 | A549-TUBA1B-RELA 0 | HepG2-ACTB-RAB5A 0 | HepG2-CANX-COX4 0 | HepG2-GM130-SQSTM1 0 | HepG2-TP53BP1-CLTA 0 | HepG2-TUBA1B-RELA 0 | WPMY1-ACTB-RAB5A 0 | WPMY1-CANX-COX4 0 | WPMY1-GM130-SQSTM1 0 | WPMY1-TP53BP1-CLTA 0 | WPMY1-TUBA1B-RELA 0

c1ccc2c(c1)CCCC2C1=NCCN1 (stereo not given) [tetrahydrozoline]
inactive: A549-ACTB-RAB5A 0 | A549-CANX-COX4 0 | A549-GM130-SQSTM1 0 | A549-TP53BP1-CLTA 0 | A549-TUBA1B-RELA 0 | HepG2-ACTB-RAB5A 0 | HepG2-CANX-COX4 0 | HepG2-GM130-SQSTM1 0 | HepG2-TP53BP1-CLTA 0 | HepG2-TUBA1B-RELA 0 | WPMY1-ACTB-RAB5A 0 | WPMY1-CANX-COX4 0 | WPMY1-GM130-SQSTM1 0 | WPMY1-TP53BP1-CLTA 0 | WPMY1-TUBA1B-RELA 0

CC1=CC(=O)CC(C)(C)C1(O)/C=C/C(C)=C\C(=O)O (mixture of isomers) [(+/-)-2-cis-4-trans-Abscisic acid]
inactive: A549-ACTB-RAB5A 0 | A549-CANX-COX4 0 | A549-GM130-SQSTM1 0 | A549-TP53BP1-CLTA 0 | A549-TUBA1B-RELA 0 | HepG2-ACTB-RAB5A 0 | HepG2-CANX-COX4 0 | HepG2-GM130-SQSTM1 0 | HepG2-TP53BP1-CLTA 0 | HepG2-TUBA1B-RELA 0 | WPMY1-ACTB-RAB5A 0 | WPMY1-CANX-COX4 0 | WPMY1-GM130-SQSTM1 0 | WPMY1-TP53BP1-CLTA 0 | WPMY1-TUBA1B-RELA 0

CN1C(CSCC(F)(F)F)Nc2cc(Cl)c(S(N)(=O)=O)cc2S1(=O)=O (stereo not given) [polythiazide]
inactive: A549-ACTB-RAB5A 0 | A549-CANX-COX4 0 | A549-GM130-SQSTM1 0 | A549-TP53BP1-CLTA 0 | A549-TUBA1B-RELA 0 | HepG2-ACTB-RAB5A 0 | HepG2-CANX-COX4 0 | HepG2-GM130-SQSTM1 0 | HepG2-TP53BP1-CLTA 0 | HepG2-TUBA1B-RELA 0 | WPMY1-ACTB-RAB5A 0 | WPMY1-CANX-COX4 0 | WPMY1-GM130-SQSTM1 0 | WPMY1-TP53BP1-CLTA 0 | WPMY1-TUBA1B-RELA 0

CCOC(=O)[C@H](CCc1ccccc1)N[C@@H](C)C(=O)N1Cc2ccccc2C[C@H]1C(=O)O [quinapril]
inactive: A549-ACTB-RAB5A 0 | A549-CANX-COX4 0 | A549-GM130-SQSTM1 0 | A549-TP53BP1-CLTA 0 | A549-TUBA1B-RELA 0 | HepG2-ACTB-RAB5A 0 | HepG2-CANX-COX4 0 | HepG2-GM130-SQSTM1 0 | HepG2-TP53BP1-CLTA 0 | HepG2-TUBA1B-RELA 0 | WPMY1-ACTB-RAB5A 0 | WPMY1-CANX-COX4 0 | WPMY1-GM130-SQSTM1 0 | WPMY1-TP53BP1-CLTA 0 | WPMY1-TUBA1B-RELA 0

Nc1ccc(O)c(C(=O)O)c1 [mesalazine]
inactive: A549-ACTB-RAB5A 0 | A549-CANX-COX4 0 | A549-GM130-SQSTM1 0 | A549-TP53BP1-CLTA 0 | A549-TUBA1B-RELA 0 | HepG2-ACTB-RAB5A 0 | HepG2-CANX-COX4 0 | HepG2-GM130-SQSTM1 0 | HepG2-TP53BP1-CLTA 0 | HepG2-TUBA1B-RELA 0 | WPMY1-ACTB-RAB5A 0 | WPMY1-CANX-COX4 0 | WPMY1-GM130-SQSTM1 0 | WPMY1-TP53BP1-CLTA 0 | WPMY1-TUBA1B-RELA 0

COc1ccc(C(C)=O)c(O)c1 [2'-Hydroxy-4'-Methoxyacetophenone]
inactive: A549-ACTB-RAB5A 0 | A549-CANX-COX4 0 | A549-GM130-SQSTM1 0 | A549-TP53BP1-CLTA 0 | A549-TUBA1B-RELA 0 | HepG2-ACTB-RAB5A 0 | HepG2-CANX-COX4 0 | HepG2-GM130-SQSTM1 0 | HepG2-TP53BP1-CLTA 0 | HepG2-TUBA1B-RELA 0 | WPMY1-ACTB-RAB5A 0 | WPMY1-CANX-COX4 0 | WPMY1-GM130-SQSTM1 0 | WPMY1-TP53BP1-CLTA 0 | WPMY1-TUBA1B-RELA 0

CNNCc1ccc(C(=O)NC(C)C)cc1 [procarbazine]
inactive: A549-ACTB-RAB5A 0 | A549-CANX-COX4 0 | A549-GM130-SQSTM1 0 | A549-TP53BP1-CLTA 0 | A549-TUBA1B-RELA 0 | HepG2-ACTB-RAB5A 0 | HepG2-CANX-COX4 0 | HepG2-GM130-SQSTM1 0 | HepG2-TP53BP1-CLTA 0 | HepG2-TUBA1B-RELA 0 | WPMY1-ACTB-RAB5A 0 | WPMY1-CANX-COX4 0 | WPMY1-GM130-SQSTM1 0 | WPMY1-TP53BP1-CLTA 0 | WPMY1-TUBA1B-RELA 0
